Molecules are shown by their SMILES.

The values below come from paper PMC11062922 (Nature Chemical Biology, 2023).

Parameters in all cases: species or system human, MV4-11 + K-562 + COLO205 + SK-N-BE2 + OVCAR-8
The test system of one experiment is NEK1. Conditions: read-out: apparent Kd; compound concentrations: 100 nM and 1000 nM (sheet 'Samples'), CATDS: 0.147931725525974; n = 1.
In another experiment the test system is TESK2. Conditions: read-out: apparent Kd; compound concentrations:100 nM and 1000 nM (sheet 'Samples'); n = 1.
Another experiment deals with MAP3K5. Conditions: read-out: apparent Kd; compound concentrations: 100 nM and 1000 nM (sheet 'Samples'), CATDS: 5.5720140806326597E-2; n = 1.
The next experiment relates to NEK2. The following applies: read-out: apparent Kd; compound concentrations:100 nM and 1000 nM (sheet 'Samples'); n = 1.
A further experiment relates to PKMYT1. The following applies: read-out: apparent Kd; compound concentrations:100 nM and 1000 nM (sheet 'Samples'); n = 1.
In another experiment the test system is PHKG2. The following applies: read-out: apparent Kd; compound concentrations: 100 nM and 1000 nM (sheet 'Samples'), CATDS: 8.5402919050668602E-3; n = 1.
The test system of a further experiment is PRKACA. Conditions: read-out: apparent Kd; compound concentrations: 100 nM and 1000 nM (sheet 'Samples'), CATDS: 7.7130843989671599E-3; n = 1.
The test system of another experiment is PI4KB. The following applies: read-out: apparent Kd; compound concentrations: 100 nM and 1000 nM (sheet 'Samples'), CATDS: 0.18067625739165599; n = 1.
Another experiment deals with MAP2K3. The following applies: read-out: apparent Kd; compound concentrations:100 nM and 1000 nM (sheet 'Samples'); n = 1.
In a further experiment the test system is PIK3CB. The following applies: read-out: apparent Kd; compound concentrations:100 nM and 1000 nM (sheet 'Samples'); n = 1.
The test system of a further experiment is SLC25A5. The following applies: read-out: apparent Kd; compound concentrations:100 nM and 1000 nM (sheet 'Samples'); n = 1.
The next experiment has as its system CLK3. Conditions: read-out: apparent Kd; compound concentrations: 100 nM and 1000 nM (sheet 'Samples'), CATDS: 1.8485003347971998E-2; n = 1.
Another experiment has as its system NTRK1. Conditions: read-out: apparent Kd; compound concentrations: 100 nM and 1000 nM (sheet 'Samples'), CATDS: 1.31353956305182E-2; n = 1.
For a further experiment, the system named is RPS6KA1. The following applies: read-out: apparent Kd; compound concentrations: 100 nM and 1000 nM (sheet 'Samples'), CATDS: 1.0541415060752299E-2; n = 1.
A further experiment relates to MAPK3. The following applies: read-out: apparent Kd; compound concentrations:100 nM and 1000 nM (sheet 'Samples'); n = 1.
The next experiment has as its system PIK3C2B. Conditions: read-out: apparent Kd; compound concentrations: 100 nM and 1000 nM (sheet 'Samples'), CATDS: 3.01337612448444E-2; n = 1.
A further experiment concerns FES. Conditions: read-out: apparent Kd; compound concentrations: 100 nM and 1000 nM (sheet 'Samples'), CATDS: 3.8230279183827799E-2; n = 1.
The test system of the next experiment is NEK9. Conditions: read-out: apparent Kd; compound concentrations: 100 nM and 1000 nM (sheet 'Samples'), CATDS: 2.1458730065113701E-2; n = 1.
Another experiment deals with AGPS. Conditions: read-out: apparent Kd; compound concentrations:100 nM and 1000 nM (sheet 'Samples'); n = 1.
The next experiment has as its system CDC42BPG. The following applies: read-out: apparent Kd; compound concentrations: 100 nM and 1000 nM (sheet 'Samples'), CATDS: 6.5617212110221396E-2; n = 1.

In the case of `COc1cc(Nc2nccc(N3CCC(NC(=O)c4cccc(C#N)c4)C3)n2)cc(OC)c1OC` (centres unmarked) [GSK1379751A], the potency estimated from few doses in the experiment with NEK1 is 1860 nM.
As to `CCn1cc(-c2ccnc3[nH]c(-c4cccc(CN(C)C)c4)cc23)c(-c2ccc(NC(=O)N(C)C)cc2)n1` [GSK1070916], the potency estimated from few doses in the experiment with TESK2 is 1310 nM.
As to `CNC1=NC(=O)/C(=C/c2ccc3ncccc3c2)S1` [RO4595949-000], the potency estimated from few doses in the experiment on MAP3K5 is 1240 nM.
For the compound `CCN(CC)CCOc1ccc(Nc2ncc3cc(-c4c(Cl)cccc4Cl)c(=O)n(C)c3n2)cc1` [SB-601273], the potency estimated from few doses was 1780 nM in the experiment on NEK2 and 1030 nM with PKMYT1.
As to `O=C1N=C(NCc2cccs2)SC1Cc1ccc2ncccc2c1` (centres unmarked) [RO4629078-000], the potency estimated from few doses is 1040 nM with PHKG2 and 1470 nM in the experiment on PRKACA.
In the case of `CS(=O)(=O)c1ccc(-c2cnc(N)c(C(=O)Nc3ccccc3)n2)cc1` [VE-821], in the experiment on PI4KB, the potency estimated from few doses is 812 nM.
Turning to `Nc1nc(N)c2nc(-c3ccccc3)[nH]c2n1` [SKF-12778], the values for the potency estimated from few doses in the experiment on MAP2K3, with PIK3CB and with SLC25A5 were 2020 nM, 790 nM and 1960 nM, respectively.
For `CNC(=O)c1ccccc1Nc1nc(Nc2cccc(CS(C)(=O)=O)c2)ncc1C.O=CO` [GSK1520489A], the potency estimated from few doses in the experiment on CLK3 is 167 nM; in the experiment on NTRK1, 438 nM; with RPS6KA1 it was 1010 nM.
Take `N#Cc1cccc(Nc2nccc(-c3cnn4ncccc34)n2)c1` [GW778894X]: the potency estimated from few doses with MAPK3 was 975 nM.
Consider `O=S(=O)(CCOCc1ccc(-c2ccc3ncnc(Nc4ccc(OCc5cccc(F)c5)c(Cl)c4)c3c2)o1)c1ccccc1` [GW615311X], for which the potency estimated from few doses with PIK3C2B was 1160 nM.
With `CN1CCN(Cc2ccc(NC(=O)Nc3ccc(N(C)c4ccnc(Nc5ccc(CS(C)(=O)=O)cc5)n4)cc3)cc2)CC1.Cl` [GW827654A], the potency estimated from few doses with FES was 1230 nM.
Regarding `CC(C)c1nc(-c2cccc(NS(=O)(=O)c3c(F)cccc3F)c2F)c(-c2ccnc(Nc3ccc(N4CCOCC4)nc3)n2)s1` [GSK2008607A], the potency estimated from few doses in the experiment on NEK9 was 1100 nM.
As to `COc1ccc(COc2ccc(Cc3cnc(N)nc3N)cc2OC)cc1` [GW632580X], the potency estimated from few doses with AGPS was 1650 nM.
Turning to `COc1ccc(-c2nn3ncccc3c2-c2ccnc(Nc3ccc4c(c3)OCCO4)n2)cc1` [GW827106X], in the experiment on CDC42BPG, the potency estimated from few doses was 834 nM.
